In the supplement of paper PMC10849652:
About 7,900 targets were measured; listed, in parts, are those with a hit and a random draw of the rest. About 0.6% of all pairs of compound and target were hits.

Experiments:
Test in all cases: log2 fold change, soluble protein after heating vs DMSO (PISA); higher = thermal stabilisation; K562 cells, 10 uM, 30 min; active = over 0.2 and 3.5 SD of the protein, either way, in both replicates (recomputed)
[1] = compound: C#Cc1cccc(Nc2ncnc3cc(OCCOC)c(OCCOC)cc23)c1 [erlotinib]
Method in brief: (§1)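 Aliquots of K562 cells (2×10^6 cells/mL) treated with 10 μM compound for 30 min were heated for 3 min over 48°C-58°C. After pooling and extraction in PBS with 0.5% NP-40 at 4°C, soluble protein from a 21,000xg, 90 min spin was quantified by TMTpro 16plex LC-MS/MS with channel sums equalised. Thermal stability is expressed against control samples, from duplicates, as a log2 fold change.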

[2] = compound: C/C(=N\NC(=O)C1=CC(=CC=C1)S(=O)(=O)N2CCOCC2)/C3=C(C=CC(=C3)Cl)O
Method in brief: as §1

[3] = compound: C1=CC(=C(C=C1Cl)C2=NC3=NC=CN=C3C(=N2)NC4=CC=NC=C4)F
Method in brief: as §1

[4] = compound: C1=CC(=CC=C1C2=NC3=C(N2)C=C(C=C3)C(=O)N)OC4=CC=C(C=C4)Cl
Method in brief: as §1

[5] = compound: C1=CC2=C(C=CC(=C2)/C=C\3/C(=O)NC(=NCC4=CC=CS4)S3)N=C1
Method in brief: as §1

[6] = compound: C1=CC2=NC=CN=C2C=C1/C=C/3\C(=O)NC(=O)S3
Method in brief: as §1

[7] = compound: C1=CC=C(C=C1)C2=NC(=C(N2)C3=CC=NC=C3)C4=CC(=C(C=C4)Cl)O
Method in brief: as §1

[8] = compound: C1=CC=C2C(=C1)C3=NNC4=CC=CC(=C43)C2=O
Method in brief: as §1

[9] = compound: C1CCN(C1)C(=O)NC2=CC=CC(=C2)NC3=NC=C(C(=N3)NCCC4=CN=CN4)Br
Method in brief: as §1

[10] = compound: C1CN(CCC1(CC2=CC=C(C=C2)Cl)N)C3=NC=NC4=C3C=CN4
Method in brief: as §1

[11] = compound: C1COCCN1CCN2C3=CC=CC=C3N=C2NC(=O)C4=CC(=CC=C4)[N+](=O)[O-] [IRAK-1-4 Inhibitor I]
Method in brief: as §1

[12] = compound: C=CC(=O)N1CCC[C@@H](n2nc(-c3ccc(Oc4ccccc4)cc3)c3c(N)ncnc32)C1 [ibrutinib]
Method in brief: as §1

[13] = compound: CC(=O)c1cnc2ccc(-c3cc(Cl)c(O)c(Cl)c3)nc2c1N[C@H]1CC[C@H](CN(C)C)CC1
Method in brief: as §1

[14] = compound: CC(C)(C)Cn1c(N)nc2ccc(-c3[nH]c(C(C)(C)C)nc3-c3ccc(F)cc3)nc21 [ralimetinib]
Method in brief: as §1

[15] = compound: CC(C)(O)CC(=O)NCCn1ccc2ncnc(Nc3ccc(Oc4cccc(C(F)(F)F)c4)c(Cl)c3)c21
Method in brief: as §1

[16] = compound: CC(C)C1=C2N=C(C=C(N2N=C1)NCC3=CC=CC=C3)NCCCCCCN
Method in brief: as §1

[17] = compound: CC(C)C[C@@H](C=O)NC(=O)[C@H](CC(C)C)NC(=O)[C@H](CC(C)C)NC(=O)OCc1ccccc1
Method in brief: as §1

[18] = compound: CC(C)N(C[C@H]1O[C@@H](n2cnc3c(N)ncnc32)[C@H](O)[C@@H]1O)[C@H]1C[C@@H](CCc2nc3cc(C(C)(C)C)ccc3[nH]2)C1 [pinometostat]
Method in brief: as §1

[19] = compound: CC1=C(C(CC(=O)N1)C2=CC=C(C=C2)C(F)(F)F)C(=O)NC3=C(C=C4C(=C3)C=NN4)F
Method in brief: as §1

[20] = compound: CC1=C(C2=C(C=C1)C(=O)C3=CC=CC=C3N2CCCN)C
Method in brief: as §1

Measured: log2 fold change

C9orf72 (UniProt Q96LT7)
Sequence of UniProt Q96LT7 (Q96LT7 whole entry, looked up): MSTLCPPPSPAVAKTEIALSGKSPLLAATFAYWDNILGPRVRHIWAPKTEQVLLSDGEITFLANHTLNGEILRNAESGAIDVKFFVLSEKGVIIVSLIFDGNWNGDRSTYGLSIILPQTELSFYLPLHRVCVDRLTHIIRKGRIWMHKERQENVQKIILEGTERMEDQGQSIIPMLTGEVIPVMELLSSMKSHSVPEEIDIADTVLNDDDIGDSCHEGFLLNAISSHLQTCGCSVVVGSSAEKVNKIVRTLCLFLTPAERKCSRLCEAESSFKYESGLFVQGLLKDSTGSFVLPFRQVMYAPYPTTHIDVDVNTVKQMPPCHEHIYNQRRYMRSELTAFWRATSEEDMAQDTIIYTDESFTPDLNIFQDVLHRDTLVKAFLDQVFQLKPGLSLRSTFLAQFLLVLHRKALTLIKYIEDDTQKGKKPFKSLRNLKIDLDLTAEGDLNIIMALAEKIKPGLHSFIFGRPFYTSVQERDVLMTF
inactive: [1] 0.095 | [2] 0.021 | [3] 0.02 | [4] -0.012 | [5] -0.068 | [6] -0.068 | [7] -0.086 | [8] -0.057 | [9] -0.205 | [10] 0.211 | [11] 0.016 | [12] 0.022 | [13] -0.001 | [14] 0.035 | [15] -0.051 | [16] 0.029 | [17] -0.019 | [18] 0.135 | [19] -0.095 | [20] 0.048

C19orf53 (UniProt Q9UNZ5)
inactive: [1] -0.161 | [2] -0.216 | [3] -0.52 | [4] 0.079 | [5] -0.129 | [6] -0.011 | [7] -0.024 | [8] -0.028 | [9] 0.053 | [10] -0.176 | [11] -0.136 | [12] 0.031 | [13] 0.12 | [14] 0.201 | [15] 0.043 | [16] 0.013 | [17] 0.126 | [18] 0.32 | [19] 0.079 | [20] -0.546

COQ7 (UniProt Q99807)
Sequence of UniProt Q99807 (Q99807 whole entry, looked up): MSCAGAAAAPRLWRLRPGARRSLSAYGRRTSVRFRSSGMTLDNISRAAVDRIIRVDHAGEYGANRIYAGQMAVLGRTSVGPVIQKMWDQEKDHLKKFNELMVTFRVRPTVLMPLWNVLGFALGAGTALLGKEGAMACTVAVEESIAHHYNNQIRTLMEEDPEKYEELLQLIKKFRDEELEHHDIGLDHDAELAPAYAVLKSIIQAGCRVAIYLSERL
inactive: [1] 0.082 | [2] -0.014 | [3] 0.075 | [4] 0.023 | [5] -0.005 | [6] 0.068 | [7] -0.024 | [8] -0.009 | [9] 0.02 | [10] 0.052 | [11] 0.08 | [12] 0.021 | [13] -0.064 | [14] -0.03 | [15] 0.01 | [16] -0.034 | [17] 0 | [18] -0.016 | [19] -0.018 | [20] -0.035

CHST11 (UniProt Q9NPF2)
Sequence of UniProt Q9NPF2 (Q9NPF2 whole entry, looked up): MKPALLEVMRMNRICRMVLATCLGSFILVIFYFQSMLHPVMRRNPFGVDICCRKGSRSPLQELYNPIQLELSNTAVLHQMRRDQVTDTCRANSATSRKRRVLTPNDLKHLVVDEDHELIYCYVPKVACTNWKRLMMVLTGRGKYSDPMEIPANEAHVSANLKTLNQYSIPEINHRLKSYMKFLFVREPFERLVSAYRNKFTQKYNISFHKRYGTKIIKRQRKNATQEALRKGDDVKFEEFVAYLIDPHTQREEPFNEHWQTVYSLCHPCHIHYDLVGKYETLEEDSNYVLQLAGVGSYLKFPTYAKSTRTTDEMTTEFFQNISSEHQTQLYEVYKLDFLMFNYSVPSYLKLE
inactive: [1] -0.061 | [2] 0.082 | [3] 0.046 | [4] -0.054 | [5] -0.118 | [6] 0.007 | [7] 0.161 | [8] 0.057 | [9] 0.002 | [10] -0.067 | [11] -0.002 | [12] -0.032 | [13] 0.063 | [14] -0.406 | [15] 0.057 | [16] -0.257 | [17] -0.17 | [18] 0.084 | [19] -0.006 | [20] -0.058

CFAP36 isoform 2 (UniProt Q96G28)
Sequence of UniProt Q96G28 (Q96G28 whole entry, looked up): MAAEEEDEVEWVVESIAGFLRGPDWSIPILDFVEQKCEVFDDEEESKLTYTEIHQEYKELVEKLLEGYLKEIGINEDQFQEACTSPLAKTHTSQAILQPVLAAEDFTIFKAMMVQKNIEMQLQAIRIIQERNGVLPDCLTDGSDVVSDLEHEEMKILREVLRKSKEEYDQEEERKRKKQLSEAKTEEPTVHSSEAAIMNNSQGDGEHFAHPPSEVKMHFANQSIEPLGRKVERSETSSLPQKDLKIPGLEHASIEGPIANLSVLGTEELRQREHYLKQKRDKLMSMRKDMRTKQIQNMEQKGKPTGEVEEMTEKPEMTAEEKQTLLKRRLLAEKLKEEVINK
inactive: [1] 0.048 | [2] -0.11 | [3] -0.046 | [4] 0.005 | [5] 0.059 | [6] 0.042 | [7] -0.068 | [8] 0.007 | [9] 0.127 | [10] -0.111 | [11] -0.183 | [12] -0.022 | [13] 0.001 | [14] 0.053 | [15] -0.012 | [16] -0.09 | [17] 0.065 | [18] 0.024 | [20] 0.103

COX7C (UniProt P15954)
Sequence of UniProt P15954 (P15954 whole entry, looked up): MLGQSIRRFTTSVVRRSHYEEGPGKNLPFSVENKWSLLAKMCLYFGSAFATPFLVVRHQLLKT
inactive: [1] -0.006 | [2] 0.134 | [3] 0.209 | [4] 0.154 | [5] -0.174 | [6] 0.073 | [7] 0.08 | [8] 0.27 | [9] -0.003 | [10] 0.047 | [11] -0.013 | [12] 0.057 | [13] -0.013 | [14] 0.301 | [15] 0.041 | [16] 0.184 | [17] 0.074 | [18] 0.092 | [19] 0.022 | [20] 0.009
